Compounds with a hit are over-represented: about 6.5% of the library has one in this group of screens.
FMDV antiviral – High Throughput Screening for Foot and Mouth Disease Virus Antivirals. FMDV antiviral cell-based qHTS. Potency, µM (highest dose often 57.9 µM), without a hit: top-dose activity change, negative = inhibition, actives largely listed as inhibitors. hit rate 1.2% among 410,000. AID 1159524, 2015; calls by dose curve; tested in HEK293T cells; further: read-out not given here; potency means the concentration at half of the fitted maximal effect; nearly all actives have a fitted effect of over 45% in size
Marburg entry inh – qHTS for inhibitors of binding or entry into cells for Marburg Virus; Marburg virus pseudotyped entry inhibition, cell reporter; Potency, µM (series often up to 37.8 µM), inactives show top-dose activity change, negative = inhibition, most hits filed as inhibitors; hit rate 1.8% among 300,000; AID 540276, 2011; calls by dose curve; tested in HEK293 cells; further: potency means the concentration at half of the fitted maximal effect
Vaccinia Venus – qHTS for Stage-Specific Inhibitors of Vaccinia Orthopoxvirus: Venus Reporter Primary qHTS; Vaccinia virus Venus reporter expression, fluorescence; Potency, µM (titrated, usually from 36.5 µM), inactives show at the top dose activity change, negative = inhibition, usual class: inhibitors; hit rate 0.46% among 330,000; AID 720580, 2013; calls by dose curve; tested in A549 cells; further: potency means the concentration at half of the fitted maximal effect; nearly all actives have a fitted effect of over 30% in size
Vaccinia mCherry – qHTS for Stage-Specific Inhibitors of Vaccinia Orthopoxvirus: mCherry Reporter Primary qHTS. Potency, µM (top dose mostly 36.5 µM), for inactives: at the highest dose activity change, negative = inhibition, actives largely listed as inhibitors. hit rate 0.63% among 310,000. Vaccinia virus mCherry reporter infection, fluorescence; calls by dose curve; tested in A549 cells; further: potency means the concentration at half of the fitted maximal effect; nearly all actives have a fitted effect of over 35% in size
HCMV inh – qHTS Assay for inhibitors of the human cytomegalovirus (HCMV); hit rate 4.5% among 410,000; activity change, negative = inhibition, % at 57.5 µM; AID 1259415, 2018; HFF cells, HCMV-luciferase reporter, 72 h; stronger effect = lower value; in the data active means activity change below about -60%; inconclusive means no clear call, values can overlap the other calls; inactive means above about -39%
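Human foreskin fibroblasts infected with luciferase-reporter HCMV at MOI 1 PFU/cell, compounds at two doses. Luciferase measured 72 h post infection; normalized to buffer-only basal and Salinomycin (10uM) controls.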
Lassa entry inh – qHTS for Inhibitors of binding or entry into cells for Lassa Virus; Lassa virus pseudotype entry inhibition, cell reporter; Potency, µM (doses to about 37.9 µM), for inactives: top-dose activity change, negative = inhibition, usual class: inhibitors; hit rate 1.2% among 300,000; AID 540256, 2011; calls by dose curve; tested in HEK293 cells; further: potency means the concentration at half of the fitted maximal effect; nearly all actives have a fitted effect of over 50% in size
The depositor's hits bear a star; i = inactive; ? = inconclusive; · = no result shown; ! = not active in a repeat; [ ] = remark or other dose. On the % scale 0 is the no-effect control and ±100 the full control effect.

SMILES	FMDV antiviral	Marburg entry inh	Vaccinia Venus	Vaccinia mCherry	HCMV inh	Lassa entry inh
CC(Nc1cc(N2CCN(C(=O)C(C)(C)C)CC2)ccc1[N+](=O)[O-])c1ccccc1 (configuration not stated)	?	?	·	·	-39	23µM*
O=C1c2[nH]nc(-c3ccccc3O)c2C(c2cccc(O)c2)N1Cc1ccco1 (configuration not stated)	-13%	0%	-23%	·	21	0.5µM*
CCc1ccccc1NC(=O)/C(=C/c1ccco1)c1ccccc1	?	?	-26%	·	-24	16µM*
NC(=O)c1ccc(NC(=O)CCc2nc3ccccc3s2)cc1	0%	·	·	·	50	·
C=CCN=C1N[C@@H](c2ccc(Br)cc2)C(C(=O)OC)=C(C)N1Cc1ccccc1	·	·	-25%	-15%	·	·
Cc1ccc(NC(=O)NC2CCCCCCC2)cc1C	12%	·	·	·	-84*	·
CN(C)CCCNc1oc(/C=C/c2ccc(F)cc2)nc1C#N	0%	?	-2%	-12%	?	?
Cc1ccc2c(c1)C(O)(C1C(=O)N(C)c3ccccc31)C(=O)N2Cc1ccccc1 (configuration not stated)	·	·	·	·	-17	·
O=S(=O)(c1ccc(Cl)cc1)N1CCN(c2ncnc3sccc23)CC1	14µM*	?	-28%	-18%	-69*	?
CCC1CN(C(=O)NCc2ccc(C)cc2)c2cc(C)ccc2O1 (configuration not stated)	-19%	·	-9%	-8%	-75*!	?
Cc1cccc(NC(=O)Nc2cccc(C#N)c2)n1	42%	·	-20%	i	-25	·
C=CCc1ccccc1OCC(O)CNC1CCCC1 (configuration not stated)	-4%	·	·	·	0	·
Cc1ccc(NC(=O)C2CCCN2S(=O)(=O)c2cccc3cccnc23)cc1C (configuration not stated)	-7%	-6%[46.1 µM]	-19%	-26%	-7	·
CCOC(=O)c1c(NC(=O)C2c3ccccc3Oc3ccccc32)sc(C(C)=O)c1C	·	?	-12%	-24%	-82*	?
CCOC(=O)Nc1ccc(S(=O)(=O)NCc2ccccc2)cc1	·	-17%	-19%	?	-62*	?
COc1ccc(CCNC(=O)CCc2cn(Cc3ccc(F)cc3)c3ccccc23)cc1OC	-24%	·	-18%	-26%	-20	?
CCCN(C(=O)Cn1ncc2c1-c1ccccc1OC2)c1cccc(C)c1	0%	-2%[46.1 µM]	-20%	-16%	5	·
CN(C)c1ccc(/C=C2/CCc3ccccc32)cc1	·	·	-22%	7%	·	·
CCCN1C(=O)C(O)(CC(=O)c2ccc(CC)cc2)c2ccccc21 (configuration not stated)	-8%	·	-11%	-10%	-12	21%[46.1 µM]
Cn1c(-c2cccnc2)cc2c(Nc3cccc(C(F)(F)F)c3)nccc21	·	·	·	·	-22	·
O=C(COc1ccc(S(=O)(=O)NC2CCCCC2)cc1)N1CCN(c2cccc(Cl)c2)CC1	?	?	·	·	-91*	?
CC(=O)Nc1ccc(/C=C/c2ccncc2)cc1	·	·	8%	-13%	·	·
COC(=O)c1sc2ncccc2c1OCc1cccc(Cl)c1	15%	7%	·	·	-102*	-12%
Clc1ccc(-n2ncc3c(N4CCCC4)ncnc32)cc1	10µM*	?	-11%	-2%	-66*	?
C=CCc1ccccc1OCC(O)CN1CCN(c2ccccc2)CC1 (configuration not stated)	-13%	·	-5%	-13%	-31	10%[46.1 µM]
SMILES	FMDV antiviral	Marburg entry inh	Vaccinia Venus	Vaccinia mCherry	HCMV inh	Lassa entry inh
CC(C)Oc1cccc(C(=O)C2CCCN(Cc3cnc(N4CCOCC4)s3)C2)c1 (configuration not stated)	?	?	-17%	-18%	-72*	?
Cc1ccc(CNC(=O)c2ccc(CSCc3ccc(Cl)cc3)o2)cc1	-17%	·	-9%	-10%	25	-22%[46.1 µM]
Cn1ncc(Cl)c1C(=O)N/N=C/c1cc2c(cc1[N+](=O)[O-])OCO2	0%	-25%	·	·	-9	1%
CNCCC=C1c2ccccc2C=Cc2ccccc21	-17%	·	-22%	-1%	-2	·
COc1ccc(NC(=O)C2SC(=S)N=C2N)cc1 (configuration not stated)	·	9%	·	·	·	·
O=C(Nc1nc2c(F)cc(F)cc2s1)c1ccc(S(=O)(=O)N2CCc3ccccc32)cc1	-27%	·	?	?	-99*	?
O=C(COc1ccc2ccc(=O)oc2c1)NC1CCN(Cc2ccccc2)CC1	-19%	-2%[46.1 µM]	-10%	-5%	0	1%[46.1 µM]
C=CCc1cccc(/C=N/NC(=O)CN2CCN(Cc3ccccc3)CC2)c1O	-16%	?	·	·	·	·
CCOc1ccc(C(=O)N2CC(=O)Nc3ccc(F)cc3C2c2ccc(F)cc2)cc1 (configuration not stated)	-4%	?	0%	-6%	37	?
CC(=O)Nc1ccc(/C(C)=N/Nc2nc(Nc3cccc4ccccc34)nc(N3CCOCC3)n2)cc1	0%	1.4µM*	?	-14%	-62*	?
CC(=O)C1CCC2C3CCC4=CC(=O)CC[C@@]4(C)C3CC[C@]12C (some centres not stated)	22µM*	·	-9%	-10%	·	·
C[C@@H]1[C@H](c2ccccc2)OCCS(=O)(=O)N1Cc1ccc(Cl)cc1	·	·	-24%	-29%	·	·
O=C(c1ccc(S(=O)(=O)NCc2ccco2)cc1)N1CCN(Cc2ccc3c(c2)OCO3)CC1	-16%	-16%	-20%	?	-68*	?
Cc1ccc(CN2C(=O)c3ccccc3S(=O)(=O)c3ccc(C(=O)OCC4CCCO4)cc32)cc1 (configuration not stated)	4%	·	4%	-1%	9	-3%[46.1 µM]
Cc1ccc(NC(=O)c2ccc3c(c2)OCCO3)cc1	0%	13µM*	-20%	·	17	4.5µM*
COc1ccc(NC(=S)Nc2ccccc2)cc1	34%	·	-17%	-5%	?	·
COc1ccc(-c2cnc3c(NC=O)cc(-c4ccc(F)cc4)cn23)cc1OC	?	·	?	11µM*	?	·
O=C(/C=C/c1cccs1)NC(=S)NNC(=O)c1ccccc1O	-14%	?	-8%	?	-94*	?
